Screening results (PubChem BioAssay)
This is a sample that favours compounds with a hit; in the whole collection about 11% have one here.
NIH3T3 tox: kills NIH 3T3 cells. NIH 3T3 viability, CellTiter-Glo ATP luminescence, 48-72 h. Potency, µM (top dose mostly 96.7 µM), for inactives: top-dose activity change, negative = cytotoxicity, hits mostly inhibitors. 4.3% of 94,000 active; active = well fitted curve in the direction sought with a large enough effect; inconclusive = small, poorly fitted or top-dose-only effect, or another doubt; inactive = no such curve, though single readings can be large; an effect the other way counts as inactive or inconclusive; note: % is set by controls: 0 for no effect and ±100 for the full control effect; nearly all actives have a fitted effect of over 55% in size
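NIH 3T3 cells at 400 cells/well received 23 nL of compound by pintool and were incubated 48 or 72 h at 37 °C. Viability was read as ATP-coupled CellTiter-Glo luminescence.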
NPR1 antag: blocks ANP-stimulated signaling of human Npr1 receptor; P16066; HEK293 hNpr1 GloSensor cGMP, ANP-stimulated luminescence; Potency, µM (top dose mostly 46.3 µM), for the others: at the top dose activity change, negative = inhibition, hits mostly inhibitors; 1.6% of 76,000 active; AID 1347048; note: % is set by controls: 0 for no effect and ±100 for the full control effect; nearly all actives have a fitted effect of over 60% in size
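HEK293 cells stably expressing human Npr1 and cGMP GloSensor pGS-40F, loaded 2 h with 2% GloSensor reagent, given compound 30 min at room temperature. Luminescence read before and 20 min after 0.1 nM hNppA.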
FLuc inh: Photinus pyralis luciferase inhibition; Potency, µM (top dose mostly 115 µM), most hits filed as inhibitors; purified P. pyralis luciferase, luminescence, biochemical; P08659; 2.5% of 76,000 active; active = well fitted curve in the direction sought with a large enough effect; inconclusive = small, poorly fitted or top-dose-only effect, or another doubt; inactive = no such curve, though single readings can be large; an effect the other way counts as inactive or inconclusive; note: % is set by controls: 0 for no effect and ±100 for the full control effect; nearly all actives have a fitted effect of over 65% in size
Target sequence (P08659 whole entry, looked up): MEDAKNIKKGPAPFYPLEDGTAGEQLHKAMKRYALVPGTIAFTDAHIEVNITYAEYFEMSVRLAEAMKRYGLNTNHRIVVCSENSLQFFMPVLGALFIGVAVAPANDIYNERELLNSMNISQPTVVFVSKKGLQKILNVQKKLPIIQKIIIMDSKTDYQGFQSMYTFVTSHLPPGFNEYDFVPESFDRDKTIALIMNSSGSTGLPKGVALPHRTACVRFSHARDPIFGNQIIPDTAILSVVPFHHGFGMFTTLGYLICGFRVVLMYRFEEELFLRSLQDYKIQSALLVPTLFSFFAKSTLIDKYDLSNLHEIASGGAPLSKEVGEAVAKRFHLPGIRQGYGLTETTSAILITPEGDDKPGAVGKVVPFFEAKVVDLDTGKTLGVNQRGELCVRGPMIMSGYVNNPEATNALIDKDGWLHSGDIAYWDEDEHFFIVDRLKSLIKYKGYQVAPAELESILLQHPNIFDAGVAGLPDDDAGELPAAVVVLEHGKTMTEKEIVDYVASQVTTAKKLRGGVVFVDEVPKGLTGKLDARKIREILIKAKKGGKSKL
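Biochemical qHTS: compound (6-point titration) added to 10uM D-luciferin plus 10uM ATP in Tris acetate pH 7.5 buffer with Mg, Tween-20 and BSA, then purified enzyme at 10nM; light output imaged.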
HEK293 tox: kills HEK 293 cells; HEK 293 viability, ATP luminescence (CellTiter-Glo), 48-72 h; Potency, µM (highest dose often 115 µM), for inactives: top-dose activity change, negative = cytotoxicity, actives largely listed as inhibitors; 6.6% of 94,000 active; active = well fitted curve in the direction sought with a large enough effect; inconclusive = small, poorly fitted or top-dose-only effect, or another doubt; inactive = no such curve, though single readings can be large; an effect the other way counts as inactive or inconclusive; note: % is set by controls: 0 for no effect and ±100 for the full control effect; nearly all actives have a fitted effect of over 60% in size
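ATP-coupled CellTiter-Glo luminescence served as viability read-out, recorded 10 min after reagent addition at room temperature. HEK 293 cells, 250 cells/well, had been incubated with pintool-transferred compound for 48 or 72 hr at 37 degree Celsius.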
NPR1 antag cnf: confirmation of human Npr1 natriuretic peptide receptor antagonists; shares compounds with NPR1 antag; HEK293 hNpr1 cGMP GloSensor luminescence, ANP-stimulated; Potency, µM (doses to about 57.6 µM), for the others: top-dose activity change, negative = inhibition, actives largely listed as inhibitors; 76% of 1,400 active; AID 1347044; note: nearly all actives have a fitted effect of over 70% in size
Npr2 selectivity: hNpr2 antagonism, selectivity versus Npr1 | HEK293 hNpr2 GloSensor cGMP luminescence, CNP-stimulated | 67% of 1,400 active | shares compounds with NPR1 antag | Potency, µM (doses to about 57.6 µM), inactives show at the top dose activity change, negative = inhibition, usual class: inhibitors; note: nearly all actives have a fitted effect of over 70% in size
FLuc counter: FLuc enzyme inhibition, Npr1 counter-screen; shares compounds with NPR1 antag; purified FLuc enzyme, luminescence, Km substrate; Potency, µM (titrated, usually from 57.6 µM), for inactives: at the top dose activity change, negative = inhibition, hits mostly inhibitors; 0.7% of 1,400 active; AID 1347047; active = well fitted curve in the direction sought with a large enough effect; inconclusive = small, poorly fitted or top-dose-only effect, or another doubt; inactive = no such curve, though single readings can be large; an effect the other way counts as inactive or inconclusive; note: series mostly up to about 58 µM; 0% is about no effect
GloSensor ctrl: counter-screen for Npr1 antagonists: GloSensor control cell line; shares compounds with NPR1 antag; HEK293 GloSensor cGMP, SNP-stimulated, luminescence; Potency, µM (titrated, usually from 57.6 µM), inactives show at the top dose activity change, negative = inhibition, actives largely listed as inhibitors; 69% of 1,400 active; AID 1347051; note: % is set by controls: 0 for no effect and ±100 for the full control effect; nearly all actives have a fitted effect of over 70% in size
Starred values were filed as active, the others as inactive; i = inactive; ? = inconclusive; · = no result shown; [ ] = another dose, or the depositor's remark. Unless noted, calls come from the whole dose curve. Potency is the fitted concentration of half-maximal effect.

SMILES | NIH3T3 tox | NPR1 antag | FLuc inh | HEK293 tox | NPR1 antag cnf | Npr2 selectivity | FLuc counter | GloSensor ctrl
CCOc1ccc(NC(=O)c2ccc3c(c2)N(C)C2CCCCN2C3=O)cc1 (stereo not drawn) | ? | -1% | ? | ? | · | · | · | ·
O=C(NC1CCN(c2cc(-c3ccccc3)[nH]n2)CC1)c1cc(Cl)ccc1F | ? | -21% | i | ? | -22% | -23% | 2% | -19%
COc1ccc(C(=O)N2CCC3(CC2)CC(=O)Nc2ccccc2O3)cc1 | -17% | 13µM* | i | -26% | 22µM* | 22µM* | 0% | 22µM*
CC(C)(C)C(=O)N[C@H]1CO[C@H]2[C@@H]1OC[C@@H]2Nc1nccc(-c2ccc(-c3ccccc3)cc2)n1 | -30% | ? | i | ? | 22µM* | ? | -1% | 22µM*
COc1ccc(-c2onc(C)c2C(=O)NCc2ccccc2)cc1 | ? | 0% | i | ? | · | · | · | ·
COc1ccccc1C(=O)N1CCC(Cc2nc(-c3ccc(F)cc3)no2)CC1 | ? | 6.3µM* | i | ? | 9.7µM* | 12µM* | 0% | 11µM*
Cc1ccc(C2NC(=O)N(CC(=O)Nc3ccccc3)C3=C2C(=O)OC3)cc1 (stereo not drawn) | ? | -9% | i | ? | · | · | · | ·
Cc1ccc(C(=O)N2CCN(c3cc(-c4cccs4)[nH]n3)CC2)c(C)c1 | 7.9µM* | ? | i | 45µM* | 27µM* | 24µM* | 4% | 27µM*
O=C1N[C@H](CC(=O)N2CCC(Cc3ccccc3)CC2)C(=O)Nc2ccccc21 | -21% | 10µM* | i | ? | 19µM* | 12µM* | 0% | -19%
CC(C)NC(=O)N[C@H]1C[C@@H](C(=O)N[C@H](Cc2c[nH]c3ccccc23)C(N)=O)N(C(=O)c2cccn2C)C1 | 3% | 1% | i | -10% | · | · | · | ·
COc1ccccc1Nc1ccnc(N2CCCC2C(=O)NCc2ccc(F)cc2)n1 (stereo not drawn) | -20% | · | · | ? | · | · | · | ·
CCN1C(=O)CCc2cc(NC(=O)c3cc(F)cc(F)c3)ccc21 | ? | -3% | ? | ? | · | · | · | ·
O=S(=O)(c1ccccc1)N1CCCC(c2nc(CCOCC3CCCC3)no2)C1 (stereo not drawn) | -26% | -22% | i | ? | ? | ? | 0% | ?
O=C(Nc1ccccc1)N1CC(Oc2ccc(-c3noc(-c4ccncc4)n3)cc2)C1 | -25% | 11µM* | i | ? | 6.1µM* | 8.6µM* | -1% | 6.1µM*
CC(C)(C)c1noc(-c2nnn3c2COC(c2ccc(Cl)cc2)C3)n1 (stereo not drawn) | ? | ? | i | ? | 19µM* | ? | 3% | -2%
CC(=O)N1CCn2c(nnc2C2CCCN2Cc2cnn(C(C)C)c2)C1 (stereo not drawn) | -27% | · | · | -15% | · | · | · | ·
CCCc1nc(NCc2nc(Cc3cccs3)no2)c2cnn(C)c2n1 | ? | 13µM* | i | 45µM* | 22µM* | 22µM* | 5% | 22µM*
O=C(c1cccc(F)c1)N1CC(Oc2ccc(-c3noc(C4CCOCC4)n3)cc2)C1 | ? | 6.3µM* | i | ? | 4.3µM* | 5.4µM* | -6% | 3.4µM*
CN(CCCc1nccn1C)C(=O)[C@H]1CCC[C@H](O)C1 | 0% | 0% | i | -4% | · | · | · | ·
CCOc1ccc(C(=O)N2CCCN(c3cc(-c4ccc(Cl)cc4)[nH]n3)CC2)cc1OCC | ? | 11µM* | i | ? | 15µM* | 17µM* | 5% | 15µM*
CN(C(=O)Nc1ccc(Cl)cc1)C1CCc2ccccc21 (stereo not drawn) | -28%[138 µM] | -11%[70.6 µM] | i | ? | · | · | · | ·
